# Source: PubChem
# proKLK7 act – proKLK7 zymogen activators, primary screen, biochemical, fluorescence intensity | Kallikrein-7 (Homo sapiens), P49862 | purified proKLK7, EDANS-DABCYL substrate fluorescence; 100% is mature enzyme control, 0% vehicle | activation, % at 7 µM | actives 0.9% (n = 370,000) | AID 652039, 2013;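 active = activation above the mean of all tested compounds plus 3 SD, computed per campaign excluding outliers beyond control limits, cut at about 13% in these data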
# ADAM10 inh – human ADAM10 inhibitors, primary screen, biochemical, QFRET, HTS; Disintegrin and metalloproteinase domain-containing protein 10 (Homo sapiens), O14672; recombinant ADAM10, EDANS/DABCYL FRET peptide cleavage, 3 h; inhibition, % at 7 µM; actives 0.62% (n = 370,000);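 active = inhibition above a per-campaign cutoff equal to the mean of compounds falling between control-based bounds plus 3 SD, cut at about 20% in these data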;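 note: 0% = DMSO wells while the 100% control is not disclosed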
# PLC-gamma1 inh – PLC-gamma1 enzyme inhibitors, primary screen, biochemical, fluorescence, purified enzyme. actives 0.84% (n = 370,000). 1-phosphatidylinositol 4,5-bisphosphate phosphodiesterase gamma-1 (Homo sapiens), P19174. fluorogenic substrate. inhibition, % at 12.2 µM; in the data active = inhibition above about 9.5%
# ADAM17 inh – ADAM17 inhibitors, primary screen, biochemical, QFRET. Disintegrin and metalloproteinase domain-containing protein 17 (Homo sapiens), P78536. recombinant ADAM17, EDANS/DABCYL FRET peptide cleavage. inhibition, % at 6.95 µM. actives 0.83% (n = 370,000). AID 720648, 2013;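 active = inhibition above the mean of compounds lying between control limits plus 3 SD, set per campaign, cut at about 8.5% in these data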;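 note: 0% = DMSO-only wells as the low control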
# PLC-beta3 inh – human PLC-beta3 inhibitors, primary screen, biochemical, fluorescence. Purified PLC-beta3, fluorogenic substrate. 1-phosphatidylinositol 4,5-bisphosphate phosphodiesterase beta-3 (Homo sapiens), Q01970. inhibition, % at 12.2 µM. AID 720704, 2013. actives 0.18% (n = 370,000); in the data active = inhibition above about 11%;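 note: 0% = median of compound wells on plate and 100% = full blocker control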
# sPLA2-III inh – human group III sPLA2 inhibitors, primary screen, biochemical, QFRET, BODIPY PC-A2 liposome substrate; Group 3 secretory phospholipase A2 (Homo sapiens), Q9NZ20; QFRET BODIPY PC-A2 liposome hydrolysis, fluorescence; inhibition, % at 12.2 µM; actives 0.56% (n = 370,000); AID 743126, 2013;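 active = inhibition above mean plus 3 SD of compounds lying within the high and low control bounds, cut at about 19% in these data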;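 note: 0% = median of test compound wells and 100% = no enzyme DMSO wells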
# Target sequence (Q9NZ20 whole entry, looked up): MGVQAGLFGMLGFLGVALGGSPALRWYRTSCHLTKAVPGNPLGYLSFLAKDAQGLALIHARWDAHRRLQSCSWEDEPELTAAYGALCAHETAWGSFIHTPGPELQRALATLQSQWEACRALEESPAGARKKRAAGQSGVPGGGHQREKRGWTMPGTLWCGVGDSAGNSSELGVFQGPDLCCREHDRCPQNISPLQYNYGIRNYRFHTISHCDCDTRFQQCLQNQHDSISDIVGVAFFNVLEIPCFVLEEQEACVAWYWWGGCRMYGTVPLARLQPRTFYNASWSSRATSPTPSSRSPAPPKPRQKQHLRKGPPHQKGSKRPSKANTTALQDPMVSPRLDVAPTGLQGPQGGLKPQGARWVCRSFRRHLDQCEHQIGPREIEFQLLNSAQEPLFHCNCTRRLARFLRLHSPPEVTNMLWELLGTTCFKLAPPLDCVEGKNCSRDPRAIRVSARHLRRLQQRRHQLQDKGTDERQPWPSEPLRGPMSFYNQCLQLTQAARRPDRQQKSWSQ
# sPLA2 confirm – human group III sPLA2 inhibitors, confirmation, biochemical, QFRET, triplicate; inhibition, % at 12.2 µM; actives 34% (n = 2,000); recombinant hGIII-sPLA2, BODIPY PC-A2 QFRET fluorescence; shares compounds with sPLA2-III inh;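 active = mean inhibition across triplicates above the hit cutoff set in the earlier primary screen, cut at about 19% in these data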;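 note: 0% = enzyme with DMSO and 100% = DMSO wells lacking enzyme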
# BODIPY interf – 535nm fluorescence optical interference, confirmation, artefact control for HGIII-sPLA2 inhibitor project, biochemical, QFRET. shares compounds with sPLA2-III inh. inhibition, % at 12.2 µM. actives 8.5% (n = 2,000). AID 743282, 2014. BODIPY FL product fluorescence interference;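 active = average inhibition above the solvent-only control mean plus 3 SD, cut at about 6% in these data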;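 note: 0% = DMSO with substrate plus product and 100% = DMSO with substrate alone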
# * marks the source's active call; other numbers are inactive results; i = inactive; . = no result given. Compounds with a hit are over-represented: about 3.4% of the library has one in this group of screens.
SMILES,proKLK7 act,ADAM10 inh,PLC-gamma1 inh,ADAM17 inh,PLC-beta3 inh,sPLA2-III inh,sPLA2 confirm,BODIPY interf
CC1CCCN(CCCNS(=O)(=O)c2ccc3c(c2)CCN3C(=O)C2CC2)C1 (centres undefined),0,5,0,-3,-8,2,.,.
CCOC(=O)c1ccc(NC(=O)C2COc3ccccc3O2)cc1 (centres undefined),0,5,0,0,-10,-7,.,.
C/C(=N\OCc1nc2ccccc2c(=O)n1/N=C/c1cc(C)cc([N+](=O)[O-])c1O)c1ccccc1,2,-8,-72,-4,-100,22*,33*,8.8*
NC(=NC(=O)/C=C/c1ccccc1Br)N(CC#Cc1ccccc1)CC#Cc1ccccc1,.,0,-4,1,-5,-5,.,.
CC1=NN(c2ccccc2)C(=O)/C1=C/C=C/c1ccccc1,0,-2,2,2,-2,23*,46*,11*
CCOc1cc(N2CCOCC2)c(OCC)cc1NC(C)C(=O)N1CCC(C)CC1 (centres undefined),0,-15,-18,-5,-19,4,.,.
CCOC(=O)C1(C)CCCCCN1C(=O)c1ccc(N(C)C)cc1 (centres undefined),0,-16,-1,2,2,19*,-4,-8
O=C1C2(CCCC13COC(c1ccc(O)cc1)OC3)COC(c1ccc(O)cc1)OC2 (centres undefined),0,2,1,-1,-5,-9,.,.
CC(C)Sc1cc(N2CCCC2)nc(-c2ccccc2)n1,0,1,-1,-7,2,7,.,.
Cc1ccc(NC(=O)CCN2CCN(CCO)CC2)cc1Br,0,-24,6,-3,-2,23*,-5,-3
COc1cccc(CC(=O)N2CCN(C(=O)C(=O)c3ccc(OC)c(OC)c3)CC2)c1,0,-13,2,-4,-1,9,.,.
CC(C)NC(=S)NC(c1ccccc1)(c1ccccc1)c1ccccc1,0,14,-2,2,-3,22*,29*,-12
CCOC(=O)/C(=N\Nc1cccc(Cl)c1)Sc1nnc(-c2ccc(OC)cc2)n1C,0,-2,3,-3,2,22*,17,-5
Cn1c(COc2ccc(Cl)cc2Cl)nnc1SCC(=O)NCC1CCCO1 (centres undefined),0,-2,1,-1,-5,-3,.,.
Cc1cc(C)c(C)c(S(=O)(=O)N2CCN(c3ccc(O)cc3)CC2)c1C,0,17,0,6,2,-11,.,.
CCOC(=O)C1=C(COC(=O)C2CC(=O)N(CCc3ccccc3)C2)NC(=O)NC1C (centres undefined),0,-9,3,5,-1,4,.,.
C[C@H]1[C@@H](NC(=O)/C=C/c2ccccc2)CC[C@@]23CCCN2C(=O)CCC[C@@H]13,.,1,-1,-3,2,-5,.,.
CN(C)c1cccc2c1C(=O)c1ccccc1C2=O,-1,15,7,4,-4,25*,33*,6.6*
COc1ccccc1NS(=O)(=O)c1cccc(NC(=O)Nc2ccccc2)c1,0,20,4,5,1,-81,.,.
Cc1ccc(Cn2cc(CN3CC(N4CCSCC4)CS3(=O)=O)nn2)cc1 (centres undefined),-1,-4,4,-1,3,3,.,.
CC(=O)c1ccc(C(=O)N2CCCC(N3CCN(c4ccc(F)cc4)CC3)C2)s1 (centres undefined),0,-2,-1,0,-6,1,.,.
O=C(NC(=S)NC1CCC(O)CC1)c1ccco1 (centres undefined),-1,-17,1,-4,-4,20*,1,-4
O=C(N[C@H](C(=O)N1CCC[C@H]1C(=O)NC1CCCC1)c1ccccc1)C1CCCC1,0,-14,0,-5,-2,8,.,.
CC(SCC(=O)NC12CC3CC(CC(C3)C1)C2)C(=O)O (centres undefined),0,-6,0,0,-1,24*,-2,-4
C[C@H](NC(=O)c1[nH]cnc1C(=O)Nc1ccccc1)C(=O)OC(C)(C)C,0,3,4,1,5,-4,.,.
SMILES,proKLK7 act,ADAM10 inh,PLC-gamma1 inh,ADAM17 inh,PLC-beta3 inh,sPLA2-III inh,sPLA2 confirm,BODIPY interf
CC(C)(C)c1ccc(C#C[C@@H]2C=C[C@@H](O)[C@@H](CO)O2)cc1,1,-1,1,-3,3,20*,-2,-12
CC(C)Sc1cc(N2CCCC2)nc(-c2ccccc2Cl)n1,0,3,8,-6,-6,22*,3,-7
COc1cccc(CN2CC(C(=O)NCCCn3ccnc3C)CCC2=O)c1 (centres undefined),0,7,0,-4,-5,12,.,.
NC(=O)c1ncn([C@@H]2O[C@H](C(=O)N[C@H](Cc3ccccc3)C(=O)N3CCN(c4ccc(Cl)cn4)CC3)[C@@H](O)[C@H]2O)n1,1,-157,-20,-51,-24,-3,.,.
O=C(COC(=O)c1ncc(Cl)c(Cl)c1Cl)Nc1cccnc1Cl,1,-6,6,1,-9,20*,-5,-3
COc1ccc(CCn2c(=N)c(C(=O)NCC3CCCO3)cc3c(=O)n4ccccc4nc32)cc1OC (centres undefined),-1,-18,-5,-5,-17,6,.,.
CCCCCC1CCC(c2n[nH]c(=S)n2C)CC1 (centres undefined),0,3,-2,5,-1,20*,26*,-1
Cn1c(CSCc2ccccc2)n[nH]c1=S,0,0,2,2,-5,32*,7,0
COc1cccc(C(=O)NNC(=O)c2ccc3ccccc3c2O)c1,-1,-20,-9,-8,-17,25*,14,0
N/C(=N\OC(=O)COc1ccc(Br)cc1)c1ccncc1,0,-11,1,-4,-2,20*,-1,-10
O=C(NC(=S)NCCN1CCOCC1)c1ccc(Cl)cc1Cl,0,-5,2,0,4,21*,12,-7
O=C(NNc1cccc([N+](=O)[O-])c1)/C(=C\c1cccnc1)NC(=O)c1ccccc1,0,3,4,-2,-4,15,.,.
CC1C(=O)N2CCCc3cc(NC(=O)COc4ccccc4)cc1c32 (centres undefined),0,-1,1,0,-5,-16,.,.
CC(=O)c1ccc2c(c1)c(C#N)c1ccccc1[n+]2[O-],2,-82,i,-30,i,0,.,.
